In the library only some 2.3% were active in any assay of this set; here they are far more common.
GLP-1R inv ag = acts as inverse agonist at human GLP-1 receptor. P43220. HEK293 GLP-1R CRE-luciferase, luminescence, 24 h; GLP-1R form is constitutively active. Potency, µM (titrated, usually from 38.3 µM), most hits filed as inhibitors. 1.6% of 410,000 active. AID 624417; further: nearly all actives have a fitted effect of over 55% in size
Target sequence (P43220 whole entry, looked up): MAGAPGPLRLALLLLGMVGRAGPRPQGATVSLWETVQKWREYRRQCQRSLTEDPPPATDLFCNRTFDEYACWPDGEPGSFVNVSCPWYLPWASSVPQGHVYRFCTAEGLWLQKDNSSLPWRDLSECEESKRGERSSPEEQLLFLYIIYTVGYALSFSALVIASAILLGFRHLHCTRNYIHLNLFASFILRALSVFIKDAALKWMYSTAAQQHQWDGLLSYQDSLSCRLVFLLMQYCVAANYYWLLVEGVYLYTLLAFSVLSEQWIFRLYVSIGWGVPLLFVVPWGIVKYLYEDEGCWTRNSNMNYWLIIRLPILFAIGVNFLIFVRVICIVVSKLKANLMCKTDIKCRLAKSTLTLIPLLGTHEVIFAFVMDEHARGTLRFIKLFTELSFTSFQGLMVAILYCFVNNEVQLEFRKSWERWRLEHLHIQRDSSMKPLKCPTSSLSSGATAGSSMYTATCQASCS
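Luminescence readout: a drop in cAMP-driven luciferase signal flags inverse agonism at a constitutively active GLP-1R stably expressed in HEK293. Compound exposure lasted 24 hr at 37 deg C, 5% CO2.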
PTHR1 ag = agonists of human PTHR1 parathyroid hormone receptor. 0.075% of 410,000 active. HEK293 GP2 PTHR1 cells, GloSensor cAMP luminescence, 1 h. Q03431. Potency, µM (highest dose often 115 µM), most hits filed as activators. AID 743266; further: nearly all actives have a fitted effect of over 55% in size
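HEK-293-derived GP2 cells expressing PTHR1 and a GloSensor cAMP reporter, 3,000/well, plated overnight, given luciferin plus IBMX (each 0.5 mM as added) for 1 h at 37 °C, then compound for 1 h at 37 °C. Luminescence was read after 15 min at room temperature.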
ALOX12 inh = ALOX12 (human) lipoxygenase inhibition; 1.1% of 580,000 active; purified 12hLO, xylenol orange hydroperoxide absorbance; Potency, µM (series often up to 108 µM), usual class: inhibitors; AID 1671190
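Purified human 12hLO (150 nM final) in 25 mM Hepes, 0.01% Triton X-100, pH 7.0 was preincubated 15 min at room temperature with compound. Then 40 uM arachidonic acid was added, 30 min. Hydroperoxide was read by Fe-XO absorbance ratio 573/405 nm.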
GLP-1R agonist = GLP-1 receptor (human) agonism | Potency, µM (series often up to 45.6 µM), usual class: activators | 0.007% of 380,000 active | HEK293 GLP-1R CRE-luciferase, luminescence, 4-6 h; cells express a hypersensitive GLP-1R form | P43220
Glioma ERSR ind = induces the endoplasmic reticulum stress response in human glioma cells; U87-MG GRP78 promoter luciferase reporter, 16 h; Potency, µM, usual class: activators; 0.02% of 420,000 active; AID 602332; further: series mostly up to about 76 µM; nearly all actives have a fitted effect of over 35% in size
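ERSR induction read as luciferase luminescence (Bright-Glo, 10 min at room temperature) in stably transfected human U87-MG glioma cells exposed to compounds for 16 h, using GRP78 as sensor.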
GLS inh = glutaminase GLS (human) inhibition; GLS enzymatic activity, qHTS titration; Potency, µM (doses to about 45.5 µM), usual class: inhibitors; 0.21% of 410,000 active; AID 624170
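Glutamate formation by hKGA was monitored fluorometrically using coupled glutamate oxidase, HRP and Amplex Red. Substrate was added as 1 mM L-glutamine solution; incubation was 30 min at RT after an initial read.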
A number is an active result; . = inactive; ? = inconclusive; / = no result shown; [ ] = another dose, or the depositor's remark. The call rests on the fitted dose curve; in most records, active means well fitted curve in the direction sought with a large enough effect; inconclusive means small, poorly fitted or top-dose-only effect, or another doubt; inactive means no such curve, though single readings can be large; an effect the other way counts as inactive or inconclusive.

SMILES	GLP-1R inv ag	PTHR1 ag	ALOX12 inh	GLP-1R agonist	Glioma ERSR ind	GLS inh
CC(C)[C@@H]1Cc2[nH]c(=S)[nH]c(=O)c2[C@H](CCc2ccccc2)O1	.	.	44.7µM	.	/	.
CCn1c2ccccc2c2nnc(N3CCN(c4ccc(F)cc4)CC3)nc21	.	.	.	/	.	.
CC(C)CC(=O)Nc1ccc(NC(=O)c2ccccc2F)cc1	/	/	.	/	/	/
COCCn1c2c(c(=O)[nH]c1=O)C(c1ccc(C(=O)O)cc1)C1=C(N2)c2ccccc2C1=O (configuration not stated)	/	/	.	/	/	/
Cc1cc(C)n(-c2nc(NCCO)c3c4c(sc3n2)CCCC4)n1	4.47µM	.	.	.	.	.
COc1cccc(CNc2nc3ccccc3n2C)c1O	.	.	.	.	.	.
CCN(CC)c1ccc(/C=N/N2CCOCC2)c(O)c1	.	.	.	.	.	13µM
CCN(CC)CCNC(=O)c1ccc2c(c1)NC(=O)C(CS(=O)(=O)Cc1cccc(Br)c1)N2 (configuration not stated)	.	?	.	/	.	?
Cc1ccc(OCn2ccc(C(=O)N3CCN(Cc4ccccc4F)CC3)n2)c(C)c1	/	/	.	/	/	/
Cc1ccc(/C(C#N)=C\c2cccn2C)cc1	/	/	44.7µM	/	/	/
O=C(NNc1ccccc1Br)C(O)(c1cccc(C(F)(F)F)c1)c1cccc(C(F)(F)F)c1	3.2µM	.	.	.	.	.
COc1ccc2nc(/C(C#N)=C/c3ccc(-c4cccc(Cl)c4Cl)o3)[nH]c2c1	/	/	.	/	/	/
COCCCNc1oc(-c2cccc3ccccc23)nc1C#N	/	/	.	/	/	/
Cc1ccc(NC(=S)Nc2ccccn2)c(C)c1	?	.	11µM	.	.	.
Cc1ccc(S(=O)(=O)CNC(=S)c2cccc(Cl)c2)cc1	?	.	10µM	.	.	.
OCC1(Cc2ccccc2)CCN(Cc2cnc(-c3ccc(Cl)cc3)nc2)CC1	?	.	?	.	.	.
CCOC(=O)c1nn(-c2ccccc2)c(=O)c2c(N)scc12	.	.	35µM	.	.	?
CCOC(=O)C1=C(CN(CC)Cc2ccccc2)NC(=O)NC1c1ccc(OC)cc1 (configuration not stated)	?	.	?	/	.	.
O=C(Cn1cc(/C=N/NC(=O)c2ccccc2Br)c2ccccc21)Nc1ccc(F)cc1	?	.	.	.	.	.
CC(C)OC(=O)NC(c1ccccc1)C(Cl)(Cl)Cl (configuration not stated)	11.2µM	.	.	.	.	.
Clc1cccc(-c2csc(NC3CC3)n2)c1	/	/	.	/	/	/
CC1=C(C(=O)Nc2ccc(Cl)cc2)C(c2ccccc2C)n2ncc(C(=O)Nc3ccc(C)cc3)c2N1 (configuration not stated)	2.8µM	.	.	/	.	.
C/C(=N\NC(=S)NCc1ccccc1)c1ccc(C(C)(C)C)cc1	?	.	35.5µM	.	.	.
CN(C)/C=C/C(=O)c1ccn(S(=O)(=O)c2ccccc2)c1	.	.	50µM	.	.	.
Clc1ccc(CN2CCCCCC2)cc1	.	.	0.79µM	.	.	.
SMILES	GLP-1R inv ag	PTHR1 ag	ALOX12 inh	GLP-1R agonist	Glioma ERSR ind	GLS inh
COc1ccc(CN(CCC(C)C)S(=O)(=O)c2ccccc2Br)cc1	11.2µM	.	.	.	.	.
Cc1cc(C)cc(C(=O)N2CCN(Cc3ccc4c(c3)OCO4)CC2)c1	?	.	.	.	.	.
COc1ccc2cc3cc(C(=O)NCc4ccc5c(c4)OCO5)oc3nc2c1	.	.	?	.	.	.
CCCCOC(=O)C1CN(c2ccccc2)N=C1C(=O)OCC (configuration not stated)	10µM	.	.	.	.	.
Cn1ccc2c(N(Cc3ccccc3)Cc3ccccc3)cc3c(c21)C1CCC3O1 (configuration not stated)	.	.	11µM	.	.	.
O=C1CC(N(CCc2ccccc2)C(=S)Nc2cc(Cl)ccc2Cl)C(=O)N1c1c(Cl)cccc1Cl (configuration not stated)	4.47µM	.	?	.	.	.
O=C(C1=COCCO1)N1CCN(C(c2ccccc2)c2ccccc2)CC1	10µM	.	.	.	.	.
O=C(CCCn1c2ccccc2c(=O)c2ccccc21)Nc1cccc(Cl)c1	6.31µM	.	?	/	.	.

High-throughput results (PubChem)
